Screens: PubChem BioAssay, National Center for Advancing Translational Sciences (NCATS)
A selection: hits, their analogues and other compounds. The true share with any hit is near 3.8%.
HT1080-NT tox – kills 2HG-producing HT-1080-NT fibrosarcoma cells | HT-1080-NT fibrosarcoma viability, CellTiter-Glo ATP luminescence, 48 h | Potency, µM (highest dose often 46.1 µM), for inactives: top-dose activity, negative = less viability, usual class: cytotoxic | hit rate 1.6% among 360,000 | AID 686970;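 also: NT is the 2HG producing partner of a matched IDH1 knockdown line; 0% = DMSO-treated cells and -100% = media-only wells without cells; nearly all actives have a fitted effect of over 55% in size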
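HT-1080-NT fibrosarcoma cells (2HG-overproducing), 750 cells/well in RPMI with 5% FBS, dosed after 2 h and incubated 48 h at 37C. CellTiter-Glo luminescence normalized to DMSO and no-cell wells; concentration-response curves fitted and classed.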
HepG2 viability – counter-screen for TGF-b inhibitors: cytotoxicity in HepG2 cells; hit rate 0.76% among 410,000; HepG2 CAGA-GFP viability, ATP luminescence, 18 h; Potency, µM (doses to about 46.1 µM), for inactives: at the top dose activity change, negative = cytotoxicity, usual class: cytotoxic
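CellTiter-Glo luminescence gave cytotoxicity after 18 hours at 37 degrees C. The cells were HepG2 CAGA-GFP in 1% FBS DMEM, stimulated with 500 pg/mL TGF-beta after compound addition. %Activity was normalised to no-cell wells (complete cell-killing) and DMSO (no toxicity), and curves were fitted and classified.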
S2 tox – viability counter-screen for ATXN expression inhibitors | S2 cells (HEK-293 line with an ATXN2-luciferase reporter) viability, CellTiter-Fluor protease fluorescence, 24 h | Potency, µM (highest dose often 56.7 µM), actives largely listed as cytotoxic | hit rate 0.49% among 400,000 | AID 651635; also: nearly all actives have a fitted effect of over 40% in size
HT1080 IDH1KD tx – HT-1080 IDH1 knockdown cell toxicity (counter line); Potency, µM (titrated, usually from 46.1 µM), for the others: top-dose activity, negative = toxicity, usual class: cytotoxic; hit rate 2% among 360,000; HT-1080 IDH1 knockdown viability, ATP luminescence, 48 h;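 also: 0% = DMSO wells and -100% = cell-free medium wells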
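Viability of IDH1-knockdown HT-1080 fibrosarcoma cells was assessed by CellTiter-Glo after 48 h at 37 °C with titrated compound; concentration-effect curves were classified by fit quality and response size.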
TGFb inhibitor – TGF-b pathway inhibition; hit rate 1.2% among 410,000; Potency, µM (top dose mostly 46.1 µM), for the others: top-dose activity, negative = inhibition, hits mostly inhibitors; HepG2 CAGA-GFP TGF-b/SMAD3 reporter, GFP fluorescence, 18 h; TGF-beta stimulated, 500 pg/mL final; also: % is scaled to controls: 0 for no effect and ±100 for the full control effect; nearly all actives have a fitted effect of over 65% in size
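Smad-responsive CAGA-GFP expression was quantified in HEPG2 cells exposed to compounds and 500 pg/mL final TGF-beta for 18 h at 37 degrees C; unstimulated wells defined full inhibition.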
ATXN2 expr inh – reduces ATXN2 reporter expression in HEK-293 cells; hit rate 0.72% among 360,000; Potency, µM (titrated, usually from 57 µM), inactives show top-dose activity change, negative = inhibition, most hits filed as inhibitors; HEK-293 ATXN2-luciferase reporter, luminescence, 24 h; also: % is scaled to controls: 0 for no effect and ±100 for the full control effect; nearly all actives have a fitted effect of over 55% in size
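qHTS (up to 57 uM final) was run with 24 h compound exposure of reporter cells at 37 °C. Each well was multiplexed: SteadyGlo luminescence measured ATXN2-luciferase expression after a fluorogenic Gly-Phe-AFC viability readout (25 uM final).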
An asterisk follows results filed as active; i = inactive; ? = inconclusive; . = not tested or not shown. Calls follow the shape of the dose curve; as a rule, active = well fitted curve in the direction sought with a large enough effect; inconclusive = small, poorly fitted or top-dose-only effect, or another doubt; inactive = no such curve, though single readings can be large; an effect the other way counts as inactive or inconclusive. Potency is read from the fitted curve at half-maximal effect.

SMILES	HT1080-NT tox	HepG2 viability	S2 tox	HT1080 IDH1KD tx	TGFb inhibitor	ATXN2 expr inh
O=C(c1ccco1)N1CCN(c2c(-c3ccccc3)c3cc(Cl)ccc3[nH]c2=O)CC1	?	17.8µM*	.	?	?	?
COc1ccc(CNC(=O)c2cc3c(-c4ccc(Cl)cc4)nn(C)c3s2)cc1	.	-9.4%	.	.	-21.7%	.
CC(C)c1ccc2c(c1)C(N1CCN(C)CC1)Cc1cccnc1S2 (stereo not drawn)	?	-11.5%	?	?	21.7%	-29.8%
CN(C)N1C(N)=C(C#N)C(c2ccsc2)C2=C1CCCC2=O (stereo not drawn)	0.9%	-1.8%	i	0.1%	-6.0%	0.2%
COc1ccc(N2CC(C(=O)Nc3ccccc3N3CCCC3)CC2=O)c(OC)c1 (stereo not drawn)	?	9.0%	i	23.1µM*	?	-2.5%
CCOc1ccc(NC(=O)c2nc(S(=O)(=O)Cc3ccccc3C)ncc2Cl)cc1	.	-100.7%	.	.	12.6µM*	.
CC1=C(C(=O)OCC2CCCCC2)C(c2ccc(Cl)cc2)CC(=O)N1 (stereo not drawn)	.	12.6µM*	i	.	?	-29.7%
CC(=O)c1c(C)nc2ccccc2c1N	-1.3%	0.2%	i	0.7%	-3.4%	-5.7%
COc1ccc(CN2CCOc3ccc(CN4CCN(CCO)CC4)cc3C2)c2ccccc12	.	.	i	.	.	.
O=C1/C(=C/c2ccccc2)CN(C(=O)CCN2CCOCC2)C/C1=C\c1ccccc1	?	15.8µM*	21.2µM*	?	2.24µM*	26.7µM*
COCCCNC(=O)/C(C#N)=C/c1ccc(F)cc1	8.5%	-12.7%	i	25.4%	-16.3%	14.9%
CNCc1cc(Br)c(OCC(=O)Nc2ccccc2OC)c(OC)c1	?	-22.9%	?	?	-21.7%	-31.0%
C=CCc1cc(Cl)ccc1OCCOCCNC(C)CC (stereo not drawn)	16.4µM*	-46.5%	i	?	39.1%	-8.6%
CCOC(=O)N1CCN(C(=O)CSc2nc3ccccc3c(=O)n2-c2ccccc2)CC1	-2.9%	3.6%	?	1.8%	3.16µM*	2.2%
CCOc1ccc(C(=O)N2CC(=O)Nc3ccc(C)cc3C2c2ccc(F)cc2)cc1OCC (stereo not drawn)	.	-23.4%	?	.	?	0.0%
CC(C)c1ccc(CN2CCC3(CCC(CNC(=O)c4ccn(C)n4)O3)CC2)cc1 (stereo not drawn)	.	.	i	.	.	.
COc1c(Cl)cnn(-c2ccc(C)cc2)c1=O	10.9%	8.0%	i	-23.3%	-3.2%	1.5%
COC(=O)c1ccc(NC(=O)CSc2ccc(-c3sc(-c4ccccc4)nc3C)nn2)cc1	.	-2.9%	.	.	-1.3%	.
O=C(NCCO)c1cn(C2CCCN(Cc3cccc(C(F)(F)F)c3)C2)nn1 (stereo not drawn)	.	.	i	.	.	.
CCOC(=O)c1c(SCCN2CCCCC2)n(-c2ccccc2)c(=S)n(-c2ccccc2)c1=O	1.3%	-0.1%	?	-1.8%	0.0%	20µM*
NC(Cc1ccc(C(F)(F)F)cc1)c1csc(NC(=O)Nc2ccccc2)n1 (stereo not drawn)	?	15.8µM*	.	16.4µM*	?	?
O=c1[nH]c(/C=C/c2ccc(Br)cc2)nc2ccccc12	-2.5%	7.7%	i	15.3%	-9.2%	39.1%
O=C(Nc1ccc(Cl)cc1)Nc1ccc2c(c1)N1CCN=C1S2	20.6µM*	-34.5%	i	32.6µM*	-14.2%	-12.9%
CC(C)(C)c1ccc(C(=O)Nc2ccc(O)c3c(=O)cc(-c4cccc(Cl)c4)oc23)cc1	7.7%	-3.3%	i	1.1%	5.3%	7.7%
CN(Cc1ccccc1)c1ccc(/C=C/c2sc3ccccc3[n+]2C)cc1	.	-33.6%	.	.	3.16µM*	.
SMILES	HT1080-NT tox	HepG2 viability	S2 tox	HT1080 IDH1KD tx	TGFb inhibitor	ATXN2 expr inh
CCC(C)NCCCOc1cc(Cl)ccc1Cl (stereo not drawn)	-18.7%	-8.7%	i	-27.7%	24.5%	-28.9%
N#Cc1cccc(C=C(C(=O)c2ccccc2)c2ccccc2)c1	26.4µM*	.	.	?	.	.
COCCCNCC1C(Oc2ccc(Cl)cc2)C(=O)N1c1ccccc1C (stereo not drawn)	-28.7%	1.8%	i	-11.5%	4.1%	-36.0%
CC(C)C(=O)NNS(=O)(=O)c1ccccc1[N+](=O)[O-]	15.1%	15.8µM*	i	3.6%	-3.2%	-2.1%
O=C(Nc1ccc(Cl)c(Cl)c1)Nc1nccs1	?	11.2µM*	?	?	?	.
CC(C)CC(N)c1csc(Nc2ccc(C(F)(F)F)cn2)n1 (stereo not drawn)	18.4µM*	17.8µM*	?	?	?	?
CC(C)Oc1ccc(CNC(=O)c2ccc3nc(SCc4ccc(F)cc4)n(C)c3c2)cc1	.	-6.2%	.	.	-4.4%	.
COc1ccc(CCNCC(O)COc2ccc(OC)cc2C(C)(C)C)cc1 (stereo not drawn)	?	-169.3%	?	18.4µM*	?	-37.1%
CC[C@H](C)[C@@H](CNC)NC[C@@H](Cc1ccc(O)cc1)NCC(C)(C)C	-10.0%	-3.0%	i	1.9%	2.7%	-6.7%
COc1ccc(C2(C(=O)NCC3Cc4cccc(-c5cccnc5)c4O3)CCCC2)cc1 (stereo not drawn)	.	.	i	.	.	.
COc1ccc(O)c(CN2CCCN(c3nc(C)c4cc(C)c(C)cc4n3)CC2)c1	.	.	i	.	.	.
Cc1cccc(C(=O)N[C@H](C(=O)Nc2ncc(C)s2)C(C)C)c1	-22.5%	7.3%	i	-25.0%	11.2µM*	8.44µM*
CC(C)Oc1ccc(CNC(=O)CC(c2ccccc2)c2cc(Cl)ccc2O)cc1 (stereo not drawn)	?	15.8µM*	?	?	?	?
Cc1ccc(C2=NN(CC(=O)NCCc3ccc(Cl)cc3)C(=O)CC2)cc1	.	-30.9%	.	.	11.2µM*	.
CN(C)S(=O)(=O)c1ccc(-c2csc(N/N=C/c3ccc(O)cc3)n2)cc1	9.2µM*	12.6µM*	.	4.11µM*	?	?
COc1ccc(NC(=S)NCCC(c2ccccc2)c2ccccc2)c(OC)c1	-20.3%	-21.4%	i	22.4µM*	?	-26.3%
Oc1ccc(/C=N/N2CCN(C3c4ccccc4-c4ccccc43)CC2)cc1	-10.2%	17.8µM*	i	-8.2%	12.6µM*	9.4%
